Source: PubChem (National Center for Advancing Translational Sciences (NCATS))
p53 reactivator – mutant p53 re-activation in reporter cells | 320,000 compounds, 0.063% hits | H1299 p53-A138V BP100-luciferase reporter, luminescence, 24 h | Potency, µM (doses to about 92.2 µM), without a hit: at the highest dose activity change, positive = activation, hits mostly activators | AID 504706; also: % of control where 0% means no effect; nearly all actives have a fitted effect of over 45% in size
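H1299 (p53-null), stable ts p53-A138V + BP100-Luc; 1000 cells/well, Opti-MEM/10% FBS; cpd 4 pt, 1:5; 24 h, 37 deg C, 5% CO2; detection reagent 10 min RT; luminescence.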
GLS inhibitor – glutaminase GLS (human) inhibition; GLS enzymatic activity, qHTS titration; Potency, µM (titrated, usually from 45.5 µM), for inactives: at the top dose activity change, negative = inhibition, actives largely listed as inhibitors; AID 624170; 410,000 compounds, 0.21% hits; also: % is scaled to controls: 0 for no effect and ±100 for the full control effect
Target sequence (O94925 whole entry, looked up): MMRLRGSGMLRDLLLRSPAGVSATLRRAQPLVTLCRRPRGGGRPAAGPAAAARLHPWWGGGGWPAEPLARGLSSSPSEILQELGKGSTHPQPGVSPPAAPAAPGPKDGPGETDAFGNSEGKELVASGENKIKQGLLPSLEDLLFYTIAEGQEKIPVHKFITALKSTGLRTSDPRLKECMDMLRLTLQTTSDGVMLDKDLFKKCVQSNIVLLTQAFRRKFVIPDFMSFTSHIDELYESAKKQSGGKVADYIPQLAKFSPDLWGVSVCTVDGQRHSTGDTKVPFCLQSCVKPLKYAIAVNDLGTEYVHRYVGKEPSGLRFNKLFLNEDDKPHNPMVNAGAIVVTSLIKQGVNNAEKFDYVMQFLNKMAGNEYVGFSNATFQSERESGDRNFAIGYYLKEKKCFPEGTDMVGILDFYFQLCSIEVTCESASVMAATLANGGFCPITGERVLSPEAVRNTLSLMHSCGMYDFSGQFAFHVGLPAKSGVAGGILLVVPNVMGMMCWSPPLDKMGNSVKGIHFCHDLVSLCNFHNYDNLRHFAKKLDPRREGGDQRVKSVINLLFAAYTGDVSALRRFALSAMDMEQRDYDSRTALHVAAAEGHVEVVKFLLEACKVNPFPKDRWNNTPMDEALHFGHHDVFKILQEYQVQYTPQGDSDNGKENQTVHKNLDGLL
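Two-point fluorescence kinetic (t0, 30 min RT) for hKGA; glutamate detected via glutamate oxidase–HRP–Amplex Red. Substrate: 1 mM L-glutamine solution; buffer 45 mM KH2PO4, pH 8.2.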
USP2a inh – inhibitors of human ubiquitin-specific protease USP2a; AID 463254; 330,000 compounds, 0.01% hits; Potency, µM (highest dose often 38.3 µM), for inactives: at the top dose activity change, negative = inhibition, usual class: inhibitors; O75604; USP2 core, Ub-CHOP2 coupled fluorogenic reporter, 485/531;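 also: plate controls were DMSO wells for no effect and full inhibition by NEM control for full effect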
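Cell-free coupled assay: 10nM USP2 core preincubated 30min RT with compound in Tris-HCl pH 8.0/CaCl2/CHAPS buffer, then 25nM Ub-CHOP2 and 25nM reporter substrate; fluorescence (Ex 485/Em 531) read after 60min RT, normalized to NEM inhibition, concentration-response curves fitted.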
Tb PFK inh-1 – T. brucei PFK enzyme inhibition. 330,000 compounds, 0.17% hits. Potency, µM (doses to about 57.5 µM), without a hit: top-dose activity, negative = inhibition, actives largely listed as inhibitors. T. brucei PFK, ADP-Glo luminescence. AID 485367;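 also: 0% = uninhibited 1x PFK enzyme wells and -100% = no-enzyme wells; nearly all actives have a fitted effect of over 60% in size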
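Compounds were pin-transferred as a titration series up to 57 uM into substrate buffer (0.5 mM F6P, 0.1 mM ATP, pH 8.0), then 1.25 nM PFK was added and reactions ran 45 min before ADP-Glo detection.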
Tb PFK KinaseGlo – orthogonal confirmation of T. brucei phosphofructokinase inhibitors; shares compounds with Tb PFK inh-1; Tb PFK enzyme, ATP depletion, Kinase-Glo Plus luminescence; Potency, µM (titrated, usually from 57.5 µM), for the others: at the highest dose inhibition; 1,100 compounds, 47% hits; AID 504636; calls by dose curve; also: nearly all actives have a fitted effect of over 60% in size
Tb PFK inh-2 – T. brucei PFK enzyme inhibition, hit validation | shares compounds with Tb PFK inh-1 | purified T. brucei PFK, ADP-Glo luminescence, 45 min | Potency, µM (titrated, usually from 57.5 µM), inactives show at the top dose activity change, negative = inhibition, usual class: inhibitors | 1,100 compounds, 41% hits | AID 504637;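 also: plate controls were full PFK enzyme control for no effect and no enzyme control for full effect; nearly all actives have a fitted effect of over 60% in size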
* marks the source's active call; other numbers are inactive results; ? = inconclusive; · = not tested or not shown; [ ] = dose if it differs, or a comment. Only some compounds are listed: those with a hit (about 0.39% of all), similar ones and a draw of the others. Unless noted, calls follow the shape of the dose curve; as a rule, active = well fitted curve in the direction sought with a large enough effect; inconclusive = small, poorly fitted or top-dose-only effect, or another doubt; inactive = no such curve, though single readings can be large; an effect the other way counts as inactive or inconclusive. Potency is read from the fitted curve at half-maximal effect.

SMILES	p53 reactivator	GLS inhibitor	USP2a inh	Tb PFK inh-1	Tb PFK KinaseGlo	Tb PFK inh-2
COc1cc(/C=C/c2sc3ccccc3[n+]2CCCS(=O)(=O)[O-])ccc1O	1%	?	0%	12µM*	-25%	?
CCN1CCN(C(=O)COc2ccc(S(=O)(=O)N3CCOCC3)cc2Cl)CC1	0%	-2%	1%	-20%	·	·
Cc1ccc(CN2C(=O)N/C(=C\c3cccn3-c3cccc(C(=O)O)c3)C2=O)cc1	-4%	2%	?	?	?	?
CN1C(=S)CN=C(c2ccccc2)c2cc(Cl)ccc21	·	-1%	·	·	·	·
ClC1=C(Cl)C2(Cl)C(CBr)CC1(Cl)C2(Cl)Cl (stereo not given)	·	5%	·	·	·	·
Cc1ccccc1N	3%	18%	0%	3%	·	·
O=C(CSc1ccc(Cl)cc1)NC1=NN(c2ccccc2)C(=O)C1	-10%	16%	?	0%	·	·
COc1ccc(-n2nnnc2C(c2cccs2)N2CCC(n3c(=O)[nH]c4ccccc43)CC2)cc1 (stereo not given)	·	8%	·	·	·	·
COc1ccc(-c2csc(NS(=O)(=O)c3ccc([N+](=O)[O-])cc3)n2)cc1	-3%	5%	-9%	?	-33%	?
C[N+]1([O-])[C@H]2CC[C@H]1CC(OC(=O)[C@@H](CO)c1ccccc1)C2 (stereo not given in full)	·	-16%	·	·	·	·
Cc1ccc(NC(=O)Cn2cc(C(=O)c3ccccc3)c3ccccc32)cc1	·	2%	·	·	·	·
Cc1ccc(/C=c2\sc3nc(-c4ccco4)nn3c2=O)o1	4%	67%	4%	21µM*	?	?
O=C(Cc1ccc(Cl)cc1)N/N=C/c1cccc(O)c1	·	-5%	2%	9.5µM*	11µM*	12µM*
Clc1ccc(Cl)cc1	·	-8%	·	·	·	·
Cc1ccc(-c2c[n+](Cc3cccc(Cl)c3)c3n2CCC3)cc1	-4%	7%	1%	?	?	?
Cc1ccc(C(=O)O)cc1NC(=S)NC(=O)Cc1ccccc1	7%	13%	0%	?	-27%	?
CC1(C)C(C(=O)NCc2ccco2)C1(C)C	-2%	0%	-1%	-3%	·	·
NC(=O)N/N=C1\c2ccccc2-c2c(C(N)=O)cccc21	-2%	1%	6%	?	11%	-4%
CN(C)c1ccc(/C=N/NC(=O)c2ccnn2C)cc1	2%	-1%	1%	?	-15%	-12%
CCOP(=S)(OCC)O/N=C(\C#N)c1ccccc1	·	-1%	·	·	·	·
COc1ccccc1NS(=O)(=O)c1cc(NC(=O)c2sccc2C)ccc1N1CCCC1	0%	9%	7%	?	12µM*	24µM*
CC(=O)OO	·	-14%	·	·	·	·
CCOC(=O)c1c(-c2ccc(OC)cc2)csc1/N=C/C1C(=O)CCCC1=O	-9%	-3%	-1%	?	1%	-1%
CCc1ccc(N2C(=O)NC(=O)/C(=C\C=C\c3ccco3)C2=O)cc1	-15%	-19%	-2%	?	?	?
CS(=O)(=O)N1CC(C(=O)NC2CCCC2)Oc2ccc(Cl)cc21 (stereo not given)	-3%	-2%	1%	19µM*	9.5µM*	24µM*
SMILES	p53 reactivator	GLS inhibitor	USP2a inh	Tb PFK inh-1	Tb PFK KinaseGlo	Tb PFK inh-2
CSc1ccc(Cl)c(C(=O)OCC(=O)N2CCN(C(=O)c3ccco3)CC2)c1	-9%	1%	1%	?	·	·
CC(N)C(=O)c1ccccc1 (stereo not given)	·	-5%[99.4 µM]	·	·	·	·
CS(=O)(=O)Nc1ccccc1C(=O)OCC(=O)N1CCC(c2ccccc2)=N1	-7%	7%	-1%	?	?	?
O=C(COc1ccccc1F)Nc1ccc(S(=O)(=O)Nc2nccs2)cc1	1%	10%	1%	4.8µM*	2.1µM*	6µM*
CN[C@H](C)Cc1ccccc1	·	-6%[99.4 µM]	·	·	·	·
O=c1ccsn1Cc1ccccc1	-30%	?	2%	11µM*	16%	11µM*
CCC1(CC)C(=O)NC(=O)N(C)C1=O	·	-4%	·	·	·	·
CCOCCOC(C)=O	·	-1%[99.4 µM]	·	·	·	·
Clc1ccc(Cn2ccnc2)cn1	0%	8%	15%	0%	·	·
COc1cc(OC)cc(C(=O)OCC(=O)NCc2ccco2)c1	3%	-13%	0%	15µM*	?	?
O=C(/C=C/c1ccccc1)Nc1cccc(S(=O)(=O)Nc2ccccc2F)c1	17%	3%	2%	6.7µM*	4.3µM*	6µM*
CCOC(=O)[C@]12Cc3cc(OC)ccc3[C@H]1N(C(C)C)C(=O)c1cc(OC)ccc12	·	19%	·	·	·	·
Cc1ccc(-n2c(/C=C/c3cccc4ccccc34)nc3ccccc3c2=O)cc1	·	5%	·	·	·	·
O=C(O)c1ccc(-n2cccc2/C=C2/NC(=O)N(c3ccccc3)C2=O)cc1	5%	10µM*	1%	?	?	19µM*
Cc1cccc(-n2c(/C=C/c3cn(C)c4ccccc34)nc3ccccc3c2=O)c1	·	-3%	·	·	·	·
CN1C(=O)[C@@H](NC(=O)c2cc3ccccc3[nH]2)N=C(c2ccccc2)c2ccccc21	·	5%	·	·	·	·
CCC1(c2ccccc2)CCC(=O)NC1=O (stereo not given)	·	-13%	·	·	·	·
Cc1cc2c(cc1[N+](=O)[O-])NC(CNC(C)C)CC2 (stereo not given)	-4%	6%	-3%	12µM*	27µM*	17µM*
CC(=O)OC1C(O)C2=C3C4(C)C1C(C)(C)C(=O)CC4C3(O)C(OC(C)=O)C1(CC1C)C2=O (stereo not given)	·	-19%	·	·	·	·
NCC[C@H](O)C(=O)N[C@H]1C[C@@H](N)[C@@H](O[C@H]2O[C@@H](CN)[C@@H](O)[C@@H](O)[C@@H]2N)[C@@H](O[C@H]2O[C@@H](CO)[C@@H](O)[C@@H]2O)[C@@H]1O	·	5%[20 µM]	·	·	·	·
Cn1c(SCC(=O)O)nnc1-c1ccc(NC(=O)c2ccc(Cl)c(Cl)c2)cc1	4%	1%	4%	?	24µM*	?
CCCCc1nn2c(=O)cc(COC(=O)Cc3ccccc3)nc2s1	·	-9%	·	·	·	·
COC(=O)c1ccc2c(c1)C(C)(C)C(/C=C/c1ccccc1O)=[N+]2C	-8%	0%	-5%	13µM*	-4%	?
Cc1ccc(NC(=O)CN(C)C(=O)c2cccc(-n3cccc3)c2)cc1	-2%	?	1%	?	?	?
N#Cc1cc2c(nc1SCC(=O)Nc1ccc(OC(F)(F)F)cc1)C1CCN2CC1	·	11%	·	·	·	·
O=C1Nc2ccccc2N(O)N1c1ccc(Cl)c(Cl)c1	-4%	25%	2%	11µM*	?	-15%
CCn1cc(/C=N\NC(=O)Cc2ccc(Cl)cc2)cn1	15%	15%	6%	19µM*	7.6µM*	15µM*
N=c1ccn(Cc2ccc(Cl)c(Cl)c2)cc1	-10%	0%	2%	1.7µM*	2.4µM*	5.4µM*
